According to ChEMBL document CHEMBL4513146, “CO-ADD screening of Karazin Kharkiv National University (Ukraine) compounds”:
Entries with a potency or affinity are not part of this list.

Columns and labels:
Staphylococcus aureus = conditions: Concentration 32 ug.mL-1;; ASSAY_TEST Inhibition of Bacterial Growth; detection method Absorption (OD600); MEDIA CAMHB; plate type 384well; NBS; CORNING #3640; time 18 hr
Escherichia coli = conditions: Concentration 32 ug.mL-1;; ASSAY_TEST Inhibition of Bacterial Growth; detection method Absorption (OD600); MEDIA CAMHB; plate type 384well; NBS; CORNING #3640; time 18 hr

Compound | Inhibition (Staphylococcus aureus) | Inhibition (Escherichia coli)
O=C(Cn1nc2c3cc(-c4ccc(F)cc4)nn3ccn2c1=O)N1CCCc2ccccc21 | -1.84% | -5.07%
CCOC(=O)c1ccc(NC(=O)Cn2nc3ccc(SCc4ccc(Cl)cc4)nn3c2=O)cc1 | -0.24% | -11.17%
COc1ccc(NC(=O)Cn2nc3c(Sc4cccc(C)c4)nccn3c2=O)cc1Cl | -3.33% | -13.54%
COc1ccc(CNC(=O)CSc2nnc3c4cc(-c5ccccc5)nn4ccn23)cc1 | 9.71% | 1.16%
Cc1ccc(CNC(=O)Cn2nc3c(N4CCN(c5ccccc5C)CC4)nccn3c2=O)cc1 | 4.45% | -8.18%
CC1CCN(C(=O)Cn2nc3n(Cc4ccco4)c(=O)c4sccc4n3c2=O)CC1 | 1.87% | -2.27%
COc1cccc(-n2ccn3c(SCC(=O)NCc4ccc(C)cc4)nnc3c2=O)c1 | -1.77% | 2.15%
O=C(Cn1nc2c3sc(N4CCCC4)nc3ncn2c1=O)Nc1ccc(C(F)(F)F)cc1 | 13.19% | -0.19%
N#Cc1ccccc1NC(=O)Cn1nc2c(Oc3ccccc3)nccn2c1=O | 8.21% | 1.56%
CCc1ccccc1NC(=O)Cn1nc2c(Sc3ccc(C)cc3C)nccn2c1=O | 1.94% | -4.21%
CCc1ccccc1Sc1nccn2c(=O)n(CC(=O)N3CCN(c4ccc(F)cc4)CC3)nc12 | 2.23% | -2.15%
CCCCc1ccc(NC(=O)Cn2nc3c(Sc4ccccc4)nccn3c2=O)cc1 | 4.84% | -9.71%
